Data published in PubChem BioAssay (NCATS).
Inconclusive results are not listed. Active and inactive are the calls of the source. Unless noted, the call rests on the fitted dose curve; in most records, active means well fitted curve in the direction sought with a large enough effect; inconclusive means small, poorly fitted or top-dose-only effect, or another doubt; inactive means no such curve, though single readings can be large; an effect the other way counts as inactive or inconclusive.

Key:
[1] = target: Alpha-galactosidase (Coffea arabica) (UniProt Q42656); assay: Counterscreen for Glucocerebrosidase Inhibitors: qHTS Assay for Coffee Bean alpha-Galactosidase at pH 4.5 (AID 957); conditions: purified coffee bean alpha-galactosidase, fluorogenic substrate; series mostly up to 76.9 µM
Sequence of Alpha-galactosidase (Coffea arabica) (Q42656 whole entry, looked up): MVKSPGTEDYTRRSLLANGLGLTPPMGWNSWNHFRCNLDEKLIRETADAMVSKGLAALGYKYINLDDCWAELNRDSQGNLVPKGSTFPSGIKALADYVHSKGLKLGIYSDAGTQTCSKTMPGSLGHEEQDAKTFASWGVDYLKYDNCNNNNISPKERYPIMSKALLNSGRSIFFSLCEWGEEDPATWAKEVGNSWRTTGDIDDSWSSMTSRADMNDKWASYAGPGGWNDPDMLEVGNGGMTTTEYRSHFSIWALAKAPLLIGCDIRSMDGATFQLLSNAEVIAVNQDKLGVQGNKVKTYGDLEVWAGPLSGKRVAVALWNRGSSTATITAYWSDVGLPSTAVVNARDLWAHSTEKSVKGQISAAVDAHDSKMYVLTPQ
In short: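 Green coffee bean enzyme (2 nM final) was incubated with compounds (0.7 nM to 77 uM) and 4-methylumbelliferyl alpha-D-galactopyranoside (80 uM final) in 50 mM citric acid, 0.005% Tween-20, pH 4.5, 20 min at room temperature; AC50 from Hill fits.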

[2] = target: Alpha-galactosidase (Coffea arabica) (UniProt Q42656); assay: Counterscreen for Glucocerebrosidase Inhibitors: qHTS Assay for Coffee Bean alpha-Galactosidase at pH 5.9 (AID 998); conditions: coffee bean alpha-galactosidase enzyme assay; series mostly up to 76.9 µM
In short: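 Green coffee bean enzyme (2 nM final) was incubated with compounds (0.7 nM–77 uM) and 4-methylumbelliferyl alpha-D-galactopyranoside (80 uM) in citrate buffer pH 5.9, 20 min at room temperature. High-pH stop; fluorescence 365/440 nm; AC50 from Hill fits.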

[3] = Validation screen for inhibitors of Lassa infection (AID 463096; calls by dose curve); conditions: Lassa virus infection, cell-based; series mostly up to 46.1 µM
[4] = Inducers of the Endoplasmic Reticulum Stress Response (ERSR) in human glioma: Validation (AID 504836); conditions: human glioma cells, ER stress response reporter; series mostly up to 38.3 µM
In short: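 Stably transfected U87-MG human glioma cells carrying a GRP78-based luminescent sensor were seeded at 1000 cells/well, pin-dosed with compounds and incubated 16 h. Luciferase reagent was then added, and end-point luminescence was read after 10 min at room temperature.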

[5] = qHTS for Inhibitors of the Functional Ribonucleoprotein Complex (vRNP) of Lassa (LASV) Arenavirus: LASV Primary Screen - GLuc reporter signal (AID 1347082; calls by dose curve; tested in HEK293 reporter line; further: nearly all actives have a fitted effect of over 60% in size); conditions: LASV minigenome vRNP, Gaussia luciferase reporter; series mostly up to 57.5 µM
[6] = qHTS for Inhibitors of the Functional Ribonucleoprotein Complex (vRNP) of Lassa (LASV) Arenavirus: Viability assay - alamar blue signal for LASV Primary Screen (AID 1347083; calls by dose curve; tested in HEK293 reporter line; further: nearly all actives have a fitted effect of over 80% in size); conditions: cell viability, alamar blue fluorescence (LASV minigenome counter-screen); series mostly up to 57.5 µM
[7] = qHTS for Inhibitors of the Functional Ribonucleoprotein Complex (vRNP) of Lymphocytic Choriomeningitis Arenaviruses (LCMV): Viability assay - alamar blue signal for LCMV Primary Screen (AID 1347085; calls by dose curve; tested in HEK293 reporter line; further: nearly all actives have a fitted effect of over 80% in size); conditions: alamar blue viability counter-screen, LCMV vRNP screen cells; series mostly up to 57.5 µM
[8] = target: Nucleoprotein (Lymphocytic choriomeningitis virus (strain Armstrong)) (UniProt P09992); assay: qHTS for Inhibitors of the Functional Ribonucleoprotein Complex (vRNP) of Lymphocytic Choriomeningitis Arenaviruses (LCMV): LCMV Primary Screen - GLuc reporter signal (AID 1347086; calls by dose curve; further: nearly all actives have a fitted effect of over 70% in size); conditions: LCMV minigenome vRNP cell assay, Gaussia luciferase reporter; series mostly up to 57.5 µM
Sequence of Nucleoprotein (Lymphocytic choriomeningitis virus (strain Armstrong)) (P09992 whole entry, looked up): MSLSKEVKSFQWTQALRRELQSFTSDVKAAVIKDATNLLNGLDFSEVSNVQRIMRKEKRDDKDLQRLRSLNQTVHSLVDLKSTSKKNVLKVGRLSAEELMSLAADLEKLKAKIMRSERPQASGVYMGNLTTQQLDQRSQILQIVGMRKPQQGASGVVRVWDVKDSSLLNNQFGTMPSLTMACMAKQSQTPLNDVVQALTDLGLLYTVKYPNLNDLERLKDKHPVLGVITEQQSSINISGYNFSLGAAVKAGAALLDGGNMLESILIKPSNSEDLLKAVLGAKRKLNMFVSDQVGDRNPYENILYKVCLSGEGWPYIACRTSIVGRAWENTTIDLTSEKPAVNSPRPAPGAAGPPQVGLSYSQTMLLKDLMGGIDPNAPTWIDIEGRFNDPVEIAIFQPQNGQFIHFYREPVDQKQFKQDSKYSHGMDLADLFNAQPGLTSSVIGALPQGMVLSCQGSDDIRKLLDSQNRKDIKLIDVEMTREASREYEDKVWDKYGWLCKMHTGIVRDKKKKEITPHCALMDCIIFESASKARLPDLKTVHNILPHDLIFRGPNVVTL

Measured: Potency

O=C(O)/C(=C/c1c(C(=O)O)[nH]c2cc(Cl)cc(Cl)c12)c1ccccc1
inactive: all assays above

N#C/C(=C\c1ccc(O)c(O)c1)C(=O)c1ccc(O)c(O)c1
inactive: all assays above

C=CC[C@H](N)C(=O)O
inactive: all assays above

N[C@@H](CS(=O)O)C(=O)O
inactive: all assays above

C#CCn1c(=O)c2c(ncn2C)n(C)c1=O
inactive: all assays above

NCCCS(=O)(=O)O
inactive: all assays above

NC(=O)C(=O)O
inactive: all assays above
